# Experimental data: ChEMBL document CHEMBL1961873, “Compounds: GSK PKIS; Assays: Nanosyn kinase panel” (2012)
# Assays:
# [1] = target: Fibroblast growth factor receptor 4 (Homo sapiens) (UniProt P22455); settings: at 1 µM;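 further: reported figure is the averaged percent inhibition of FGFR4, from the GSK PKIS kinase screening panel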
# [2] = target: Tyrosine-protein kinase Fgr (Homo sapiens) (UniProt P09769); settings: at 0.1 µM
# [3] = target: Tyrosine-protein kinase Fgr (Homo sapiens) (UniProt P09769); settings: at 1 µM
# [4] = target: Vascular endothelial growth factor receptor 1 (Homo sapiens) (UniProt P17948); settings: at 0.1 µM
# [5] = target: Vascular endothelial growth factor receptor 1 (Homo sapiens) (UniProt P17948); settings: at 1 µM
# [6] = target: Receptor-type tyrosine-protein kinase FLT3 (Homo sapiens) (UniProt P36888); settings: at 0.1 µM
# [7] = target: Receptor-type tyrosine-protein kinase FLT3 (Homo sapiens) (UniProt P36888); settings: at 1 µM
# [8] = tested on: T1, Receptor-type tyrosine-protein kinase FLT3 (Homo sapiens), P36888 [D835Y]; settings: at 0.1 µM
# T1 sequence (whole entry): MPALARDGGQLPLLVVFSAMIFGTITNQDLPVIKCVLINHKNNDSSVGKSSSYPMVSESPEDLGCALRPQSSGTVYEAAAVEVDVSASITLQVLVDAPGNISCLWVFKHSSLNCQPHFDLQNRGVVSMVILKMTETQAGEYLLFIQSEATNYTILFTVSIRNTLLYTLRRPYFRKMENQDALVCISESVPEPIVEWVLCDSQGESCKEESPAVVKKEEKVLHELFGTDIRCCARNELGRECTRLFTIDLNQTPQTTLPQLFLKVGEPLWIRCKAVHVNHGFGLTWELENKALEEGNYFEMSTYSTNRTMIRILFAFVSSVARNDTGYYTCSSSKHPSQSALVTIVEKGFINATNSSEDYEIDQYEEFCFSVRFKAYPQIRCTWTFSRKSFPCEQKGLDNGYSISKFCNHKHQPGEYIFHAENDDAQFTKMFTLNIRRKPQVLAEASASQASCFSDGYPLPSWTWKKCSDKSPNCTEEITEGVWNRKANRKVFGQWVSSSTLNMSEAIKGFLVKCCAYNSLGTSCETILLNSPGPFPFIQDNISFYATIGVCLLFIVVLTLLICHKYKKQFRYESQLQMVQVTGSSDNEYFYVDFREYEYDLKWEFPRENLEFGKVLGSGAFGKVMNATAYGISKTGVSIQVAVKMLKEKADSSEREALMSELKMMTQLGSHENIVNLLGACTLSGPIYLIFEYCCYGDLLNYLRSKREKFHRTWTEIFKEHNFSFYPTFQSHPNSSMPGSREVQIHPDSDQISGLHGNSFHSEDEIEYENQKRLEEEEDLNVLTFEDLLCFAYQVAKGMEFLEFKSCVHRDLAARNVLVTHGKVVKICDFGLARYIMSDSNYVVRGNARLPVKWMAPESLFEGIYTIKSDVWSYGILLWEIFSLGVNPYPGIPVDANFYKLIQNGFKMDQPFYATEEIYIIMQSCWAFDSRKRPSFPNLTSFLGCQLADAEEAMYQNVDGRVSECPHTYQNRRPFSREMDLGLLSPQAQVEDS
# [9] = target: Non-receptor tyrosine-protein kinase TYK2 (Homo sapiens) (UniProt P29597); settings: at 1 µM;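 further: values are mean percent inhibition of TYK2 kinase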
# [10] = target: T2, Tyrosine-protein kinase receptor TYRO3 (Homo sapiens) (UniProt Q06418); settings: at 0.1 µM
# T2 sequence (whole entry): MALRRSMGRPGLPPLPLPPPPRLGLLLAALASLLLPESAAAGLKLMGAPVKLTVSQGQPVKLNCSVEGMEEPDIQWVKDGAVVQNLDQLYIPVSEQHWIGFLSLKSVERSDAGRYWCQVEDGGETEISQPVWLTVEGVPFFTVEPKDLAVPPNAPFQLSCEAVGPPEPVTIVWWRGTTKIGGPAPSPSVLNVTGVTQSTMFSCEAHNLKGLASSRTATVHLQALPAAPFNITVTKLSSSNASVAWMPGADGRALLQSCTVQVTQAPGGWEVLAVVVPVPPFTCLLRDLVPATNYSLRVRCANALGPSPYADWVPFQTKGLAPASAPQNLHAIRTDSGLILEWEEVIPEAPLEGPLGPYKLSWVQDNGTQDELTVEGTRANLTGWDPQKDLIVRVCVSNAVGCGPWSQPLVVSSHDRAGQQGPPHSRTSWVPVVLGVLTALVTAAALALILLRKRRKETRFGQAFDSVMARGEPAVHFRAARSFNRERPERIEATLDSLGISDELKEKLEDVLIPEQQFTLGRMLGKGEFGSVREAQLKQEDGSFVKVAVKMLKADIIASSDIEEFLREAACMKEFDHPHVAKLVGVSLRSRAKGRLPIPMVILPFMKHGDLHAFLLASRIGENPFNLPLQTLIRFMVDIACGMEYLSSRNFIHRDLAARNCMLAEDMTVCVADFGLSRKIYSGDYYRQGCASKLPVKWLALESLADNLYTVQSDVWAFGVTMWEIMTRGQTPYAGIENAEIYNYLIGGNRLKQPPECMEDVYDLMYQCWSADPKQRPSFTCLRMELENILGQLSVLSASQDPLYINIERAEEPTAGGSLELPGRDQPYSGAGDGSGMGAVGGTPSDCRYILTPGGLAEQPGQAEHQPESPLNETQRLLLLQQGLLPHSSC
# [11] = target: T2, Tyrosine-protein kinase receptor TYRO3 (Homo sapiens); settings: at 1 µM
# [12] = target: Tyrosine-protein kinase Yes (Homo sapiens) (UniProt P07947); settings: at 0.1 µM
# [13] = target: Tyrosine-protein kinase Yes (Homo sapiens) (UniProt P07947); settings: at 1 µM
# [14] = target: T3, Tyrosine-protein kinase ZAP-70 (Homo sapiens) (UniProt P43403); settings: at 0.1 µM
# T3 sequence (whole entry): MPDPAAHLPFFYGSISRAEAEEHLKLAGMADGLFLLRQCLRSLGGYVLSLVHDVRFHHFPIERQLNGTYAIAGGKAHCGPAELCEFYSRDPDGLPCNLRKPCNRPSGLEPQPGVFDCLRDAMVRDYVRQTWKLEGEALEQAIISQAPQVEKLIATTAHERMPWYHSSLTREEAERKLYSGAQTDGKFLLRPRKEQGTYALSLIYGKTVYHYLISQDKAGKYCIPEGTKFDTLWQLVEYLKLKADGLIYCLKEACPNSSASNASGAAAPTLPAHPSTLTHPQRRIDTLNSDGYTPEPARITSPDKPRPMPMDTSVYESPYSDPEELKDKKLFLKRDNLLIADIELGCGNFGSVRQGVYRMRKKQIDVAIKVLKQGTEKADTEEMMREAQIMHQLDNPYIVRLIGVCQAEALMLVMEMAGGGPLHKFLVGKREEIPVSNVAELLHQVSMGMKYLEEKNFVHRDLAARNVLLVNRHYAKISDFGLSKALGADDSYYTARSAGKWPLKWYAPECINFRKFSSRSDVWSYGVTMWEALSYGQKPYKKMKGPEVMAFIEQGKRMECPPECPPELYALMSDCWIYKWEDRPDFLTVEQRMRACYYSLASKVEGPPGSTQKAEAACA
# [15] = target: T3, Tyrosine-protein kinase ZAP-70 (Homo sapiens); settings: at 1 µM
# [16] = target: Serine/threonine-protein kinase B-raf (Homo sapiens) (UniProt P15056); settings: at 0.1 µM
# [17] = target: Serine/threonine-protein kinase B-raf (Homo sapiens) (UniProt P15056); settings: at 1 µM
# [18] = tested on: Serine/threonine-protein kinase B-raf (Homo sapiens), P15056 [V600E]; settings: at 0.1 µM
# [19] = tested on: Serine/threonine-protein kinase B-raf (Homo sapiens), P15056 [V600E]; settings: at 1 µM
# [20] = target: RAF proto-oncogene serine/threonine-protein kinase (Homo sapiens) (UniProt P04049); settings: at 0.1 µM;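 further: values are mean CRAF kinase inhibition from profiling of the GSK Published Kinase Inhibitor Set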
# Sequence of RAF proto-oncogene serine/threonine-protein kinase (Homo sapiens) (P04049 whole entry): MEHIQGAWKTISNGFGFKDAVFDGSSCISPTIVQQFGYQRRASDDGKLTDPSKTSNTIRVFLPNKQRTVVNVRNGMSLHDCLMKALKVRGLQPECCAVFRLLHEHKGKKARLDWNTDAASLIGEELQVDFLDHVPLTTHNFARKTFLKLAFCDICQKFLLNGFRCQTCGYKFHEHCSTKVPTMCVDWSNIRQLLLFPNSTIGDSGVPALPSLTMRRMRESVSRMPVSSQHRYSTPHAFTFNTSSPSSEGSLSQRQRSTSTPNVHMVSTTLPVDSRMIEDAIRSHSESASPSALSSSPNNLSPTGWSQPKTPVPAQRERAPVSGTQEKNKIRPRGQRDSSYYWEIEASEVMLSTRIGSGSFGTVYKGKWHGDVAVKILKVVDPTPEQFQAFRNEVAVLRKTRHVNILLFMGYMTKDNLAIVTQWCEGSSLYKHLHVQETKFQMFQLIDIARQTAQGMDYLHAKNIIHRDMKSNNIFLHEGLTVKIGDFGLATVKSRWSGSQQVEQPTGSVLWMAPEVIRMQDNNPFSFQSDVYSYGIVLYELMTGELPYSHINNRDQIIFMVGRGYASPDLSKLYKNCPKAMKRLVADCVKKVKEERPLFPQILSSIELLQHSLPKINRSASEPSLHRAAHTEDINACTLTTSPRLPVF
# Sequence of Fibroblast growth factor receptor 4 (Homo sapiens) (P22455 22-802 limits assumed): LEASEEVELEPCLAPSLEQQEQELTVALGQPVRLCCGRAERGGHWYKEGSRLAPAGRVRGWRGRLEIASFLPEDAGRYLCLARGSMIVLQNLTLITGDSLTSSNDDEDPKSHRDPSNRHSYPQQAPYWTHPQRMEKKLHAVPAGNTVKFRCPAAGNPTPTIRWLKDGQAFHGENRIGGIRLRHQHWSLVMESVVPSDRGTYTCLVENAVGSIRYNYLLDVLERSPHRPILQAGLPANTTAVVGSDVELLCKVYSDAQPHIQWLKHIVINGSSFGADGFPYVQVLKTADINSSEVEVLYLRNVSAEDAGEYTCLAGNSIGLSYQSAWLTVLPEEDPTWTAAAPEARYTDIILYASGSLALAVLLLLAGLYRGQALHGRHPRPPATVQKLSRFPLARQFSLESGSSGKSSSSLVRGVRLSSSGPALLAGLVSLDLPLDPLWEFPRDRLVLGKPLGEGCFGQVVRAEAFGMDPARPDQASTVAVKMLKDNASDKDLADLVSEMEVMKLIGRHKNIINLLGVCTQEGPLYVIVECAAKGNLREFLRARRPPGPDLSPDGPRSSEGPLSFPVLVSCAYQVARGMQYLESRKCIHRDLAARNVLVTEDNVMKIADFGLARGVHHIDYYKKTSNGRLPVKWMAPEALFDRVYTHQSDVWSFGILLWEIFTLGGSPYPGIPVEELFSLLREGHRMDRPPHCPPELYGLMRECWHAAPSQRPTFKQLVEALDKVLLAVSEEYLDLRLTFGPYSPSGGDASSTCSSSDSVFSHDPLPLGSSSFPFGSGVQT
# Sequence of Tyrosine-protein kinase Yes (Homo sapiens) (P07947 2-543 limits assumed): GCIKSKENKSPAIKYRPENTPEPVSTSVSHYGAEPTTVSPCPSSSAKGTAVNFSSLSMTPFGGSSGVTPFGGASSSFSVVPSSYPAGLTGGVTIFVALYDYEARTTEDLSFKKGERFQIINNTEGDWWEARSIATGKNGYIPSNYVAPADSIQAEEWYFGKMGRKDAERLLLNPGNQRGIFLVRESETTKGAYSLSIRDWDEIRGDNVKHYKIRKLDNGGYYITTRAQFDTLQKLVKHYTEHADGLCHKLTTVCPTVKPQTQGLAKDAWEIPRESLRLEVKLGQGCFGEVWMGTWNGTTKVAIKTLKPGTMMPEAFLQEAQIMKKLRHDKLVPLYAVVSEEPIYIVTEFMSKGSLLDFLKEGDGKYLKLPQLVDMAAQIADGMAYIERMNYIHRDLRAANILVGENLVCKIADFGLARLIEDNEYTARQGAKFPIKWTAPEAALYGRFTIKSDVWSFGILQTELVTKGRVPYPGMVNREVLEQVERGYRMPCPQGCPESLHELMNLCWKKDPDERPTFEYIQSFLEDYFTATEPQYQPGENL
# Sequence of Vascular endothelial growth factor receptor 1 (Homo sapiens) (P17948 whole entry): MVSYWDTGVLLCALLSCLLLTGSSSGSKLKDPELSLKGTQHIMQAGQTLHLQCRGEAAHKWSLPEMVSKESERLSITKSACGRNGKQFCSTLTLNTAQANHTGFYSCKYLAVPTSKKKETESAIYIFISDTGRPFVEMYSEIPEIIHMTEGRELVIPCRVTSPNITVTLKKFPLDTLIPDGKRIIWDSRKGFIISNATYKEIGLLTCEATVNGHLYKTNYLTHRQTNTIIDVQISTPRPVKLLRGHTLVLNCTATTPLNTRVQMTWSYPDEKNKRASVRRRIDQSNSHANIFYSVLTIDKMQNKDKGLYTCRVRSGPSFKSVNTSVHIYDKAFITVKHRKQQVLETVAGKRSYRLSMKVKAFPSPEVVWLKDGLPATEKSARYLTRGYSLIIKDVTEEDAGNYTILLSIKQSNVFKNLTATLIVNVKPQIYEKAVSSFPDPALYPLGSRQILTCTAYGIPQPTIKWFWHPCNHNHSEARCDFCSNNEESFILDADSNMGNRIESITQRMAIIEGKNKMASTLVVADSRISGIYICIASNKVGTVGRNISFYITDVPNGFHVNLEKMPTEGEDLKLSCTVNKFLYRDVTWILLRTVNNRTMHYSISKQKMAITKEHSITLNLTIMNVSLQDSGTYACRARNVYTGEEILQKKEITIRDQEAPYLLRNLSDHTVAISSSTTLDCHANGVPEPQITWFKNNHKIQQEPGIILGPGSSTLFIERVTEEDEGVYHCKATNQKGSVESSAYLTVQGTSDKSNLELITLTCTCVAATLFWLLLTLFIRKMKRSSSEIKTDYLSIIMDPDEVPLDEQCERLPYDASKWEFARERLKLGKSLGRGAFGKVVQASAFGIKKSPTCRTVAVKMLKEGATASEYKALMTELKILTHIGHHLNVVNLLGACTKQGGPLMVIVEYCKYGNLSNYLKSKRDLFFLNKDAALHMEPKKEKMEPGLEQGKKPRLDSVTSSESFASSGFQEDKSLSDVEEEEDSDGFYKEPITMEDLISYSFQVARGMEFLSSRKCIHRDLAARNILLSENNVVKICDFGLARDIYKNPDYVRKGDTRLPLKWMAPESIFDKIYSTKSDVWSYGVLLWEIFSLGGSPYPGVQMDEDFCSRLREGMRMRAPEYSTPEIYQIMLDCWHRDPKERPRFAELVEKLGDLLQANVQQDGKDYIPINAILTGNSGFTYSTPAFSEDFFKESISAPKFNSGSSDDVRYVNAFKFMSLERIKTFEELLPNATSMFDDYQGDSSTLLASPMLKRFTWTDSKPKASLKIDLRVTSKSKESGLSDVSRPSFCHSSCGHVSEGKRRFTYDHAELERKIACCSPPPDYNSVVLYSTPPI
# Sequence of Tyrosine-protein kinase Fgr (Homo sapiens) (P09769 2-529 limits assumed): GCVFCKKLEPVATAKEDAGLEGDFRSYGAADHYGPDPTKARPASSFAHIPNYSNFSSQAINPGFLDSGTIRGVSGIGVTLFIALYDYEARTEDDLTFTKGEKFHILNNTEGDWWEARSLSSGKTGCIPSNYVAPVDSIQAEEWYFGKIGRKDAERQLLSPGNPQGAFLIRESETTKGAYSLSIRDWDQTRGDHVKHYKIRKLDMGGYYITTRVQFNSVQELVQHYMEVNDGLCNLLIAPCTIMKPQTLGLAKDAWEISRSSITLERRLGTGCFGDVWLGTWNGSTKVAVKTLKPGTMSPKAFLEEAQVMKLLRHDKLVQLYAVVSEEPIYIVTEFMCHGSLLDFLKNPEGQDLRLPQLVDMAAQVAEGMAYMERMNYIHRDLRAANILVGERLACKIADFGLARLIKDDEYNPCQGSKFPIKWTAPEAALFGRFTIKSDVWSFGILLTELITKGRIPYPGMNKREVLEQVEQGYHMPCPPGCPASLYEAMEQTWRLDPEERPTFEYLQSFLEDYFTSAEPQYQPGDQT
# Sequence of Non-receptor tyrosine-protein kinase TYK2 (Homo sapiens) (P29597 whole entry): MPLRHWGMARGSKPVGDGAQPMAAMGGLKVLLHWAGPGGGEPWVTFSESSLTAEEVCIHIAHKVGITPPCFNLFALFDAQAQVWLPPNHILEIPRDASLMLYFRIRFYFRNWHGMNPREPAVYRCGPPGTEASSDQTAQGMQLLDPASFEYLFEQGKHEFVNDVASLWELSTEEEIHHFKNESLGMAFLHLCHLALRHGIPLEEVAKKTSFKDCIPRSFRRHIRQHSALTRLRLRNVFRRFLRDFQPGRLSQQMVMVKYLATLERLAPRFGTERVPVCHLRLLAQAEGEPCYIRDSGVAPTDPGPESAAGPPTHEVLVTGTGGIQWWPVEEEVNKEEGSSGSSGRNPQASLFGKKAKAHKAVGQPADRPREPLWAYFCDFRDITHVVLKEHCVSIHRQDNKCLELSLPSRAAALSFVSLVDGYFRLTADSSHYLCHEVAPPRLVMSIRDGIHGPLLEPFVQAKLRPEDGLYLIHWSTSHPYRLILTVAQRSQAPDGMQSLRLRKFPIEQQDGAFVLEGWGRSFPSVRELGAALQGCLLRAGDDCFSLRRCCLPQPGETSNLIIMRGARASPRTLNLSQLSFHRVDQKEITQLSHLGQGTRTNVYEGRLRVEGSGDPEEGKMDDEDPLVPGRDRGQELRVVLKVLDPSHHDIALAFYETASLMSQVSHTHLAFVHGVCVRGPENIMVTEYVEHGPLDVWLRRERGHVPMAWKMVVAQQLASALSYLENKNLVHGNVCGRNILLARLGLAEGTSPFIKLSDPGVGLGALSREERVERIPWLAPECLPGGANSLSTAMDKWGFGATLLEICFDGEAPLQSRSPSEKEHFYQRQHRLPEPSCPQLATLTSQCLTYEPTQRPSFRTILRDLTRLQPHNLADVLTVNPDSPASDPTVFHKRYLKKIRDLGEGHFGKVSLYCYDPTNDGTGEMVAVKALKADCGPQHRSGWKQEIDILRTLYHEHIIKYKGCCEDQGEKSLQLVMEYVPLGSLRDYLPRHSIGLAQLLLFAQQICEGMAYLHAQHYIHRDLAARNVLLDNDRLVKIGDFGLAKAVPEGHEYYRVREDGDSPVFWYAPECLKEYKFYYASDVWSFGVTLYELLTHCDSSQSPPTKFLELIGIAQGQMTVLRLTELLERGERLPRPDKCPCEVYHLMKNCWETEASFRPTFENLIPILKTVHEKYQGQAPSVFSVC
SMILES,inhibition [1] [%],inhibition [2] [%],inhibition [3] [%],inhibition [4] [%],inhibition [5] [%],inhibition [6] [%],inhibition [7] [%],inhibition [8] [%],inhibition [9] [%],inhibition [10] [%],inhibition [11] [%],inhibition [12] [%],inhibition [13] [%],inhibition [14] [%],inhibition [15] [%],inhibition [16] [%],inhibition [17] [%],inhibition [18] [%],inhibition [19] [%],inhibition [20] [%]
Fc1ccc(-c2ncn(CCCN3CCOCC3)c2-c2ccncc2)cc1,0.42,-2.23,3.21,-2.17,0.42,0.43,1.49,-3.55,-0.81,-0.71,-1.64,-0.25,-0.03,3.48,3.14,0.29,1.33,0.73,0.78,-0.34
C/C(Nc1ccc(S(N)(=O)=O)cc1)=C1/C(=O)Nc2ccccc21,3.59,0.92,11.4,10.8,23.6,13.9,62.9,7.17,6.88,1.52,16.8,-1.58,14.1,-2.58,0.18,-1.47,0.23,-2.48,-0.68,-5.23
C[C@@H](Oc1cc(-n2cnc3ccc(OC4CCN(C)CC4)cc32)sc1C(N)=O)c1ccccc1Cl,-1.19,3.65,4.89,1.54,3.12,3.07,14.4,1.72,-7.54,2.39,4.84,-0.81,3.04,-2.84,-1.32,5.72,7.68,4.5,3.24,2.09
C#Cc1cccc(Nc2ncnc3ccc(OCCCCNCCS(C)(=O)=O)cc23)c1,-1.61,10.5,15.5,2.51,4.95,1.29,2.94,3.91,-1.47,2.65,8.46,4.13,12.3,-1.39,-2.29,8.08,6.4,8.35,5.48,-5.79
COc1cc(Nc2ncc3c(C)nc(-c4cccc(Oc5ccccc5)c4)n3n2)cc(OC)c1OC,1.97,0.02,4.22,0.68,2.1,3.86,28.5,3.72,-3.18,2,5.32,-0.14,7.34,1.87,-1.81,3.08,12.2,2.54,11.4,2.2
CCc1nccc2c1nc(-c1nonc1N)n2CC,1.32,-0.77,3.85,-0.82,1.6,-0.04,0.33,-2.37,-2.82,-0.74,-0.82,0.39,1.95,1.4,0.96,-0.39,1.49,0.46,1.01,-4.45
O=C(Nc1n[nH]c2cc(-c3ccccc3)ccc12)C1CC1,0.83,1.51,12.8,3.64,2.3,0.48,2.82,-3.75,-4.78,3.71,16.1,1.86,5.44,4.16,1.7,7.16,6.29,6.47,6.53,-0.71
COc1ccc2cc(-c3c(-c4ccncc4)nc(-c4ccc(S(C)(=O)=O)cc4C)n3C)ccc2c1,2.96,3.77,4.62,0.91,2.09,1.65,1,-1.54,-1.13,2.19,5.53,3.64,20.9,-0.34,0.82,6.36,6.36,6.6,5.85,5.5
FC(F)(F)c1cccc(Nc2nccc(-c3cnn4nc(-c5ccccc5)ccc34)n2)c1,1.26,2.98,8.69,2.04,1.17,1.84,18.2,-4.32,-5.81,-0.57,0.62,2.51,24.8,0.98,2.56,3.36,4.64,2.72,4.02,-0.56
Cc1ccc(NC(=O)c2ccoc2)cc1-c1ccc(C(=O)NCC2CC2)cc1,1.63,2.23,3.07,1.47,8.07,0.8,0.9,-5.38,-0.16,0.97,3.21,3.34,1.5,-0.49,1.63,3.14,2.28,2.97,1.81,0.61
COc1cc(Nc2ncc3c(C)nc(-c4cccc(C(F)(F)F)c4)n3n2)cc(OC)c1OC,0.75,7.22,14,2.19,5.18,6.14,36.3,3.11,-1.24,4.04,10.6,11.6,42.7,1.78,2.75,5.44,14.8,5.48,13.2,3.02
O=C(NCC1CC1)c1ccc(-c2cccc(C(=O)NC3CC3)c2)cc1,0.84,-0.78,4.28,2.16,3.45,1.49,3.46,0.3,-5.6,3.93,0.81,-0.02,-2.38,1.15,1.3,3.46,3.07,1.59,1.43,5.36
NC(=O)c1ccc(Oc2nccc(-c3c(-c4ccc(F)cc4)ncn3C3CCNCC3)n2)cc1,3.45,1.87,3.62,0.89,-0.43,2.76,4.78,0.27,-4.56,2.41,4.62,4.3,4.13,2.59,4.42,7.51,10.8,4.69,5.64,3.18
